Source: PubChem BioAssay AID1159580 (chemical genetic matrix, 2015)
Values joined by “and” are separate entries in the source; they are usually repeats but may differ in a detail not shown here. Equal entries are not always repeated. The campaign covered roughly 5,500 compounds. About 2,000 (36%) were called active. Inconclusive results (about 18%) are left out. Cut-off read from the data, not from the text of the source: active = normalized growth mostly below about 0.91 (no sharp cut-off); inconclusive = no clear call, values can overlap the other calls; inactive = mostly above about 0.92. This is one part of the list.

Test: chemical genetic growth profiling, strain panel (AID 1159580);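 note: tested at 20 µM; growth read once vehicle control cultures reached saturation at 30 °C; 1 = growth at the plate median or of vehicle wells; lower values mean less growth of the strain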
Conditions: S. cerevisiae deletion strains, growth OD

Measured: normalized growth

CC(=O)N(O)CCCCCNC(=O)CCC(=O)N(O)CCCCCNC(=O)CCC(=O)N(O)CCCCCN
active: locus YBR021W, strain FUR4, active compounds read low 0.845
inactive: locus YAL013W, strain DEP1, active compounds read low 0.997 | locus YAL021C, strain ccr4, active compounds read low 0.959 | locus YAL026C, strain drs2, active compounds read low 1 | locus YAL030W, strain snc1, active compounds read low 1 | locus YBL061C, strain skt5, active compounds read low 1 | locus YBR009C, strain hhf1, active compounds read low 1 | locus YBR023C, strain chs3, active compounds read low 1.02 | locus YBR171W, strain sec66, active compounds read low 1.01 | locus YBR229C, strain ROT2, active compounds read low 1.01 | locus YBR231C, strain swc5, active compounds read low 0.967 | locus YBR279W, strain paf1, active compounds read low 0.99 | locus YCL011C, strain gbp2, active compounds read low 1.04 | locus YCL016C, strain dcc1, active compounds read low 1.03 | locus YCL029C, strain bik1, active compounds read low 1.04 | locus YCL069W, strain vba3, active compounds read low 0.994 | locus YCR088W, strain abp1, active compounds read low 1.02 | locus YDL005C, strain med2, active compounds read low 1.01 | locus YDL035C, strain GPR1, active compounds read low 0.987 | locus YDL040C, strain nat1, active compounds read low 1 | locus YDL074C, strain BRE1, active compounds read low 0.907 | locus YDL101C, strain DUN1, active compounds read low 1.01 | locus YDL185W, strain tfp1, active compounds read low 0.967 | locus YDL192W, strain arf1, active compounds read low 1.01 | locus YDR001C, strain nth1, active compounds read low 1.03 | locus YDR069C, strain doa4, active compounds read low 0.978 | locus YDR101C, strain arx1, active compounds read low 1.04 | locus YDR137W, strain rgp1, active compounds read low 1.12 | locus YDR150W, strain NUM1, active compounds read low 1.01 | locus YDR159W, strain sac3, active compounds read low 1.05 | locus YDR162C, strain NBP2, active compounds read low 0.997 | locus YDR195W, strain ref2 1.03 | locus YDR297W, strain sur2, active compounds read low 0.997 | locus YDR318W, strain mcm21, active compounds read low 1.02 | locus YDR334W, strain swr1, active compounds read low 0.998 | locus YDR335W, strain msn5, active compounds read low 0.987 | locus YDR388W, active compounds read low 1.02 | locus YDR392W, strain spt3, active compounds read low 1.2 | locus YDR502C, strain sam2, active compounds read low 1.04 | locus YEL003W, strain gim4, active compounds read low 0.961 | locus YEL037C, strain rad23, active compounds read low 0.997 | locus YEL061C, strain CIN8 (second series), active compounds read low 1.01 | locus YEL061C, strain CIN8, active compounds read low 1.01 | locus YER015W, strain faa2, active compounds read low 0.944 | locus YER016W, strain bim1, active compounds read low 1.01 | locus YER110C, active compounds read low 1.01 | locus YER111C, strain swi4, active compounds read low 0.973 | locus YER155C, strain BEM2 (second series), active compounds read low 1.06 | locus YER155C, strain BEM2, active compounds read low 1.04 | locus YER167W, strain BCK2, active compounds read low 1.05 | locus YFR010W, strain ubp6, active compounds read low 0.986 | locus YGL078C, strain dbp3, active compounds read low 1.07 | locus YGL086W, strain mad1, active compounds read low 1.01 | locus YGL167C, strain pmr1, active compounds read low 0.978 | locus YGL173C, strain kem1, active compounds read low 0.99 | locus YGL227W, strain vid30, active compounds read low 1.02 | locus YGL240W, strain doc1, active compounds read low 1.01 | locus YGL248W, strain PDE1, active compounds read low 0.987 | locus YGL253W, strain hxk2, active compounds read low 0.989 | locus YGR078C, strain PAC10, active compounds read low 0.983 | locus YGR135W, strain pre9, active compounds read low 0.994 | locus YGR252W, strain gcn5, active compounds read low 0.771 | locus YHR013C, strain ard1, active compounds read low 0.984 | locus YHR027C, strain rpn1, active compounds read low 0.94 | locus YHR030C, strain SLT2, active compounds read low 1.02 and 1.05 | locus YHR079C, strain IRE1 (second series), active compounds read low 1.02 | locus YHR079C, strain IRE1, active compounds read low 1.05 | locus YHR094C, strain hxt1, active compounds read low 1.02 | locus YHR129C, strain ARP1, active compounds read low 1.01 | locus YHR142W, strain chs7, active compounds read low 0.981 | locus YHR200W, strain rpn10, active compounds read low 1.03 | locus YIL066C, strain RNR3, active compounds read low 1.01 | locus YIL073C, strain SPO22, active compounds read low 0.95 | locus YIL125W, strain kgd1, active compounds read low 1.04 | locus YIR030C, strain dcg1, active compounds read low 1.03 | locus YJL092W, strain hpr5, active compounds read low 1.03 | locus YJL095W, strain BCK1 (second series), active compounds read low 1.01 | locus YJL095W, strain BCK1, active compounds read low 0.959 and 1.05 | locus YJL115W, strain asf1, active compounds read low 1.01 | locus YJL129C, strain trk1, active compounds read low 1.01 | locus YJL134W, strain LCB3, active compounds read low 1.01 | locus YJL154C, strain vps35, active compounds read low 1.01 | locus YJL164C, strain tpk1, active compounds read low 1.03 | locus YJL166W, strain qcr8, active compounds read low 1.02 | locus YJL168C, strain set2, active compounds read low 1.01 | locus YJL187C, strain SWE1 (second series), active compounds read low 0.975 | locus YJL187C, strain SWE1, active compounds read low 0.987 | locus YJR043C, strain POL32, active compounds read low 1.02
